High-throughput results as filed in PubChem.
In the library only some 8.3% were active in any assay of this set; here they are far more common.
VP16 counter = VP16 counterscreen qHTS for inhibitors of ROR gamma transcriptional activity. 310,000 compounds, 3.5% hits. Potency, µM (series often up to 53.6 µM), hits mostly inhibitors. Drosophila S2 Gal4-VP16 UAS-luciferase, luminescence, 20 h;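 also: Gal4-VP16 expression switched on by copper sulfate through the metallothionein promoter; nearly all actives have a fitted effect of over 50% in size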
RORgamma inh = qHTS for inhibitors of ROR gamma transcriptional activity. Nuclear receptor ROR-gamma (Mus musculus), P51450. Drosophila S2 Gal4-RORgamma UAS-luciferase reporter, 20 h. Potency, µM (titrated, usually from 53.6 µM), usual class: inhibitors. 310,000 compounds, 5.4% hits. AID 2551, 2010; also: nearly all actives have a fitted effect of over 60% in size
Target sequence (P51450 whole entry, looked up, the tested form may be a part): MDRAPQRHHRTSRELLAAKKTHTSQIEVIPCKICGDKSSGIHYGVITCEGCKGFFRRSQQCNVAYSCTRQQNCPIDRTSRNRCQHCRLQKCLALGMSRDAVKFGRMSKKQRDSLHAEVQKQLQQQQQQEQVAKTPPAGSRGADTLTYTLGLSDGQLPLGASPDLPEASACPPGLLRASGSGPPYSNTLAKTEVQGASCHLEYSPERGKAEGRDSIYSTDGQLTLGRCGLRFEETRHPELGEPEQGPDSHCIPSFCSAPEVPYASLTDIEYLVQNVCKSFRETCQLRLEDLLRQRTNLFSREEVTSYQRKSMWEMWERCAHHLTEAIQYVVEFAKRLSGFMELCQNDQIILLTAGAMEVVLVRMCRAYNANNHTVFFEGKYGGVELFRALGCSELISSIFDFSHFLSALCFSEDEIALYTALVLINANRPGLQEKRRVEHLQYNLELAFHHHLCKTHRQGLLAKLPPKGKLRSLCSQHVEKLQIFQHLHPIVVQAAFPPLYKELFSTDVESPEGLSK
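Luminescence from a UAS-regulated Photinus luciferase reporter in stably transfected Drosophila Schneider cells is measured; decreased signal marks ROR gamma inhibition. Fusion expression is induced by 700 uM copper sulfate for 20 hr.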
MCF10A rereplic = A quantitative high throughput screen for small molecules that induce DNA re-replication in MCF 10a normal breast cells; Potency, µM (doses to about 46.1 µM), actives largely listed as activators; AID 624296, 2012; MCF 10A DNA re-replication, Hoechst nuclear intensity, 48 h; 350,000 compounds, 2.9% hits; also: nearly all actives have a fitted effect of over 50% in size
SW480 rerep = A quantitative high throughput screen for small molecules that induce DNA re-replication in SW480 colon adenocarcinoma cells; SW480 DNA re-replication, Hoechst DNA content imaging, 48 h; 340,000 compounds, 1.8% hits; Potency, µM (series often up to 46.1 µM), usual class: activators; also: nearly all actives have a fitted effect of over 55% in size
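Image-based DNA-content assay: after two days of treatment, nuclei were labelled with the DNA dye Hoechst and imaged, and hits were compounds raising the count of nuclei showing high fluorescence intensity.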
Chronic BCR inh = qHTS Assay to Find Inhibitors of Chronic Active B-Cell Receptor Signaling | ABC-DLBCL IkBa-CBG/CBR reporter, luminescence ratio, 4 h | Potency, µM (doses to about 46.1 µM), hits mostly inhibitors | 340,000 compounds, 0.05% hits | AID 493014, 2011; active = well fitted inhibition curve with a large enough effect in the signal ratio, with a control signal flat, not every such curve was filed as active; inconclusive = small, poorly fitted or top-dose-only effect, or effect the other way, or a change in a side signal; the % refers to the signal ratio
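Doxycycline induced both beetle luciferases in TMD8 lymphoma cells; IKK-driven degradation limits the IkappaBalpha-fused green signal, while red luminescence normalises for cell number and nonspecific effects. Compounds tested up to 46 uM, 4 hrs.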
Giardia kill = Small Molecules that selectively kill Giardia lamblia: qHTS | Giardia lamblia trophozoite viability | activity change, % at 7.66 µM, hits read low | 340,000 compounds, 0.15% hits; in the data active = activity change below about -80%; inconclusive = between about -30% and that limit;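 also: parasites exposed to compound for two days anaerobically before the ATP read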
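Each well holds 100 Giardia trophozoites and compound. After two days (48 hrs) at 37 deg C in anaerobic conditions, ATP is quantified by luminescence.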
Each line names hits and unclear results; the compound was inactive in the other large screens. Unless noted, calls follow the shape of the dose curve; as a rule, active = well fitted curve in the direction sought with a large enough effect; inconclusive = small, poorly fitted or top-dose-only effect, or another doubt; inactive = no such curve, though single readings can be large; an effect the other way counts as inactive or inconclusive.

CC(C)(C)NNC(=S)Nc1ccc(S(=O)(=O)N2CCOCC2)cc1	VP16 counter inconclusive, RORgamma inh 5.62µM
COc1cc(/C=C/c2nc3ccccc3c(=O)[nH]2)ccc1OC(F)F	none
CC(=O)Nc1sc(C)c(C)c1C(=O)OCC(=O)Nc1ccccc1	MCF10A rereplic inconclusive (no result: VP16 counter, RORgamma inh)
CCSc1nnc2ccc(-c3ccc(OC)c(OC)c3)nn12	Chronic BCR inh 7.94µM
COc1ccc(CCNC(=O)c2cc(-c3ccco3)on2)cc1OC	SW480 rerep 5.8µM, Chronic BCR inh inconclusive
CC1(C)CC(NC(=S)NC(=O)c2cc(Br)ccc2Cl)CC(C)(C)N1	none (no result: VP16 counter, RORgamma inh)
O=[N+]([O-])c1c(NCCCO)cc(N2CCCCCC2)c2nonc12	VP16 counter inconclusive
C#CCCCO/N=C1/C[C@@H](O)[C@@H](O)[C@@H]2[C@@H]3C(=O)N([C@@H](C)c4ccccc4)C(=O)[C@H]3CC[C@@H]12	none (no result: MCF10A rereplic, SW480 rerep, Chronic BCR inh, Giardia kill)
O=C(NCCCN1CCOCC1)c1cc2c([nH]c3ccccc32)c(-c2cccc(Br)c2)n1	VP16 counter inconclusive, MCF10A rereplic 4.61µM, Chronic BCR inh inconclusive
Cc1cc(S(=O)(=O)N2CCCCC2CCNC(=O)C(=O)NCC2CCCO2)ccc1F (centres undefined)	none (no result: VP16 counter, RORgamma inh)
COc1ccc(-c2ccc3nnc(SCC(N)=O)n3n2)cc1	SW480 rerep inconclusive
O=C1N=c2ccccc2=C1c1sc(=S)n(-c2ccc(O)cc2)c1O	Chronic BCR inh inconclusive
Oc1ccccc1-c1nc(NCc2ccco2)c2ccccc2n1	MCF10A rereplic inconclusive, Chronic BCR inh inconclusive
CCOc1ccc(C(CC(=O)O)NC(=O)C(Sc2ccccc2)c2ccccc2)cc1 (centres undefined)	none
O=C(NCc1ccncc1)c1cccc(S(=O)(=O)NCc2ccccc2)c1	none
O=C(O)c1[nH]c2ccc([N+](=O)[O-])cc2c1-c1ccccc1	none
Cc1cc(N2CCN(C)CC2)nc2ccc(NC(=S)N3CCCCC3)cc12	MCF10A rereplic 18µM, SW480 rerep inconclusive, Chronic BCR inh inconclusive
CCOC(=O)c1c(C)[nH]c(C(=O)OCC(=O)Nc2cc(C)ccc2OC)c1C	MCF10A rereplic inconclusive
Cc1ccc(SCc2cn3cccnc3n2)cc1	Chronic BCR inh inconclusive
C[C@@H]1O[C@H]2C3=C(C(=O)[C@H]4O[C@@H]4[C@H]3O)[C@@H]1[C@@H]1[C@@H](C)OC=C3[C@H](O)[C@H]4O[C@@H]4/C(=N\OCc4ccccc4)[C@]312	none (no result: MCF10A rereplic, SW480 rerep, Chronic BCR inh, Giardia kill)
CCN(c1cccc(C)c1)S(=O)(=O)c1nnc(NC(=O)c2ccco2)s1	VP16 counter inconclusive, SW480 rerep inconclusive
Cc1ccc(/C=N/NC(=O)CCCOc2ccc(Cl)cc2Cl)cc1	VP16 counter inconclusive, MCF10A rereplic 14.6µM, SW480 rerep inconclusive
Cc1c(C)n(Cc2ccccc2)c2ccc(C(=O)NCCN3CCOCC3)cc12	none
CCn1c(CN2c3ccccc3Sc3ccccc32)n[nH]c1=S	VP16 counter inconclusive, RORgamma inh 2.8µM, MCF10A rereplic inconclusive, Chronic BCR inh inconclusive
Cc1ccccc1CN1CCC(Oc2ccc(C(=O)NCc3ccccn3)cc2)CC1	none
Cc1cccc(N2CCCn3c2nc2c3c(=O)[nH]c(=O)n2C)c1	none
CCn1c(SCC(=O)C(C)(C)C)nnc1-c1ccccn1	MCF10A rereplic 23.1µM
O=[N+]([O-])c1ccc(CNc2ccc(Cl)cc2)s1	Chronic BCR inh inconclusive (no result: VP16 counter, RORgamma inh)
O=C1/C(=C\c2cc(Br)cc(Br)c2O)SC(=S)N1Cc1ccccc1	VP16 counter inconclusive, RORgamma inh 12.6µM, MCF10A rereplic 9.2µM
CCOc1ccc(C(=O)Nc2cccc(C)n2)cc1	VP16 counter inconclusive, RORgamma inh 8.9µM, Chronic BCR inh inconclusive
CC1CC(C)CN(S(=O)(=O)c2ccc(C(=O)Nc3nnc(-c4cccs4)o3)cc2)C1 (centres undefined)	VP16 counter 0.5µM, RORgamma inh 0.25µM, MCF10A rereplic inconclusive
CCn1c(=NC(=O)CSC(C)=O)sc2cc(OC)ccc21	VP16 counter inconclusive, RORgamma inh 10µM
COc1cc(OC)cc(C(=O)OCC(=O)Nc2nnc(-c3ccccc3)o2)c1	none (no result: VP16 counter, RORgamma inh, Chronic BCR inh)
O=S(=O)(c1ccc(Br)cc1)N1CCOCC1	none (no result: VP16 counter, RORgamma inh, MCF10A rereplic, SW480 rerep, Chronic BCR inh)
Cc1onc(-c2ccccc2Cl)c1C(=O)Oc1ccccc1F	none (no result: VP16 counter, RORgamma inh, MCF10A rereplic, SW480 rerep, Giardia kill)
CC(=O)NC(Nc1nc2c(s1)CCCC2)(C(F)(F)F)C(F)(F)F	SW480 rerep 4.1µM
O=C(N/N=C/c1ccccn1)c1ccc([N+](=O)[O-])cc1Cl	VP16 counter inconclusive, RORgamma inh 11.2µM
COc1ccccc1C(=O)Nc1nc2cc3c(cc2s1)OCO3	Chronic BCR inh inconclusive
Cc1cc(C)cc(SCc2noc(C(=O)NCCCN3CCOCC3)c2C(=O)NCCCN2CCOCC2)c1	none
CCN(CC(=O)NCc1ccc(Cl)cc1)C(=O)c1cccc(S(=O)(=O)Nc2ccc(OC)cc2)c1	none (no result: VP16 counter, RORgamma inh)
O=C(CC(C(=O)O)c1ccccc1)c1cccs1 (centres undefined)	none
O=C(CSc1n[nH]c(-c2ccccn2)n1)Nc1ccccc1F	VP16 counter 5.01µM, RORgamma inh 3.55µM, SW480 rerep inconclusive
CCOC(=O)c1cc(C)sc1NC(=O)c1ccc(Cl)s1	MCF10A rereplic 3.26µM, Chronic BCR inh inconclusive
COC(=O)c1ccc(CSc2ncnc3sc(C)c(C)c23)o1	VP16 counter inconclusive, RORgamma inh 17.8µM
O=C(/C(=C\c1ccccc1)c1nc2ccccc2[nH]1)c1ccc(Cl)cc1	VP16 counter inconclusive, RORgamma inh inconclusive, MCF10A rereplic 4.11µM, SW480 rerep inconclusive, Chronic BCR inh inconclusive
Cc1cccc(C)c1NC(=S)NC(=O)CCc1ccccc1	VP16 counter 10µM, RORgamma inh 2.82µM, MCF10A rereplic inconclusive, SW480 rerep 3.26µM, Chronic BCR inh inconclusive
